# From PubChem BioAssay (NCI)
# About 83,000 compounds went through this panel and 20% of them were active in at least one assay; those are over-represented in the sample as a whole.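 Cell lines were cultured in 96-well plates, exposed to a single compound concentration, and assessed for percent growth 48 hours later.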 Values without a mark were called inactive. Calls of active or inactive are those of the source. Rule for the calls: active = growth percent below 10; inactive = the rest.
# Test system: SF-539 CNS
# Test: NCI-60 one-dose screen, 48 h (100 = growth as untreated, 0 = no growth, -100 = all killed)
# Details: 10 µM unless noted
row,Compound,growth
1,Clc1cccc(Cl)c1Nc1ccc2nnc(-c3ccncc3)n2n1,95.7%
2,CC(C)(C)[Si](C)(C)OC1[C@@H](CNC(=O)NC(=O)CCl)O[C@@H](n2cnc3c(N)ncnc32)[C@H]1O[Si](C)(C)C(C)(C)C (some centres undefined),15%
3,CC(=O)Nc1ccc(Sc2ccc([N+](=O)[O-])o2)cc1,15.3%
4,CC(C)(C)[Si](C)(C)OC1[C@@H](COC(=O)NC(=O)CCl)O[C@@H](n2cnc3c(N)ncnc32)[C@H]1O[Si](C)(C)C(C)(C)C (some centres undefined),89.8%
5,COc1ncnc2c1ncn2C/C(Br)=C(\Br)CCl,11.8%
6,O=C1c2ccccc2C(=O)c2c(Nc3ccc(CCO)cc3)ccc(O)c21,84.8%
7,COc1ccccc1CNCCCCCCCCCCCCN1C(=O)c2ccc3c4c(ccc(c24)C1=O)C(=O)N(CCCCCCCCCCCCNCc1ccccc1OC)C3=O,1.92% (active)
8,CC(=O)c1cc(C)c(OC(=O)c2ccccc2)c(C)c1,100%
9,COC(=O)/C=C1/CCC2C3CCC4=CC(=O)C(Br)CC4(C)C3C(=O)CC12C (centres undefined),97.4%
10,O=c1[nH]c(-c2ccccn2)nc2sc3c(c12)CCCCCC3,61.7%
11,CC(C)OC1=C(Cl)C(=O)c2ccccc2C1=O,38.4%
12,CCCCCn1c(=N)n(CC(O)COc2cccc(C)c2)c2ccccc21 (centres undefined),-14.7% (active)
13,CC1SC(c2cccc(Oc3ccccc3)c2)N(CCc2cccs2)C1=O (centres undefined),-82.3% (active)
14,CC(C)(C)[Si](C)(C)OC1[C@@H](COC(N)=O)O[C@@H](n2cnc3c(N)ncnc32)[C@H]1O[Si](C)(C)C(C)(C)C (some centres undefined),97.4%
15,COc1ccc(-c2csc3c2-n2cccc2C3=O)cc1O,15.6%
16,O=c1[nH]c(-c2ccncc2)nc2sc3c(c12)CCCCCC3,82.6%
17,COc1ccc(-n2c(SCc3cc(OC)c(OC)c(OC)c3)nc3ccc(C)cc3c2=O)c(OC)c1,20%
18,O=C1NC(=O)C(CSc2ccccc2)(c2ccccc2)N1 (centres undefined),113%
19,Fc1ccccc1Nc1ccc2nnc(-c3ccncc3)n2n1,106%
20,CC(C)(C)[Si](C)(C)OC1[C@@H](O[Si](C)(C)C(C)(C)C)[C@@H](CNC(=O)NC(=O)C(F)(F)F)O[C@H]1n1cnc2c(NC(=O)Nc3ccccc3)ncnc21 (some centres undefined),92.5%

row,Compound,growth
1,Cc1ccc(N=c2nc3sc4c(C)ccc(C)c4n3c(N)c2C#N)cc1,99.1%
2,COCCOC1=C(Cl)C(=O)c2ccccc2C1=O,-10.4% (active)
3,CCOC(=O)C1=C(C)N2C(=NC3=C(CCCC/C3=C\c3ccccc3)C2c2ccccc2)S1 (centres undefined),99.3%
4,CCN1CCN(C(=S)SCC(=O)Nc2nc3ccc(OC)cc3s2)CC1,109%
5,Oc1ccccc1/C=N/Nc1nc2ccccc2s1,44.6%
6,CC(=O)Nc1ccccc1-c1n[nH]c(=O)[nH]c1=O,91.3%
7,Oc1ccc2ccccc2c1C1NN=C(c2ccccc2)S1 (centres undefined),12%
8,O=c1c2c(=NCCN3CCCC3)cc3c(=O)n(CCCN4CCOCC4)c(=O)c4ccc(c(O)n1CCCN1CCOCC1)c2c4-3,-53.9% (active)
9,COc1ccccc1-n1c(SCc2cc(OC)c(OC)c(OC)c2)nc2ccc(Cl)cc2c1=O,64.6%
10,Nc1c(Br)cc(Br)cc1-c1n[nH]c(=O)[nH]c1=O,92.5%
11,O=C1C(OCCOc2ccccc2)=C(OCCOc2ccccc2)C(=O)c2ccccc21,94.9%
12,O=c1nc(NO)[nH]c(=O)n1Cc1ccccc1,98.7%
13,COc1ccc(-c2nc3sc(C)nn3c2-c2nc3cc(C)c(C)cc3[nH]2)cc1,95%
14,Cc1ccc2nc(NC(=O)CSC(=S)N3CCN(C)CC3)sc2c1,100%
15,CC[Si](CC)(CC)OC1[C@@H](O[Si](CC)(CC)CC)[C@@H](CNC(=O)NC)O[C@H]1n1cnc2c(NC(=O)Nc3ccccc3)ncnc21 (some centres undefined),99%
16,COc1ccc(C2SC(C)C(=O)N2CCc2cccs2)cc1OC (centres undefined),94.1%
17,Cc1cc(=O)[nH]n1-c1cc(Cl)ccc1N,102%
18,c1ccc2cc(Cn3c(-c4ccc5ccccc5c4)[n+](Cc4ccc5ccccc5c4)c4ccccc43)ccc2c1,-75.2% (active)
19,COc1cc2nc(SCc3cc(OC)c(OC)c(OC)c3)n(-c3ccccc3OC)c(=O)c2cc1OC,89.9%
